Screening results (PubChem)
An excerpt weighted towards active compounds, which were near 6.8% of everything screened.
C diff HTS: blocks growth of Clostridium difficile | Clostridium difficile clinical isolate growth, OD600, 24 h; hits give low values | growth activity, negative = inhibition, % at 16 µg/mL (by protocol) | hit rate 0.25% among 86,000;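 active = mean growth activity at or below -80% and every replicate also at or below -80%; inconclusive = mean at or below -80% but some replicate above -80%; inactive = mean growth activity above -80%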;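 also: 0% = DMSO wells and -100% = levofloxacin 16 µg/mL wells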
T cruzi growth-1: inhibitors of T. cruzi proliferation | T. cruzi beta-gal in NIH3T3, GalScreen luminescence, 90 h | inhibition, % at 8.34 µM | hit rate 5.9% among 77,000;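 active = mean inhibition above about 93%, with at least 55% of replicates each passing it, limit read from the data, passing the limit was not always enough; inconclusive = only one of those two conditions holds; inactive = neither condition holds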
Pf Dd2 inh: P. falciparum Dd2 growth inhibition; SYBR Green, 72 h; hits give low values; activity change, % at 10 µM; hit rate 2.3% among 94,000; AID 1159554; in the data active = activity change below about -80%; inconclusive = no clear call, values can overlap the other calls
T cruzi growth-2: Trypanosoma cruzi proliferation inhibition; shares compounds with T cruzi growth-1; T. cruzi beta-gal in NIH3T3, GalScreen luminescence, 90 h; inhibition, % at 8.35 µM; hit rate 72% among 5,600; AID 651739;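 active = mean replicate inhibition above about 95% and at least 55% of replicates individually reaching it, limit read from the data; inconclusive = only one of the two criteria is met; inactive = neither criterion is met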
T cruzi growth-3: Trypanosoma cruzi proliferation inhibition | shares compounds with T cruzi growth-1 | inhibition, % at 2.09 µM | T. cruzi beta-gal in NIH3T3, GalScreen luminescence, 90 h | AID 651740 | hit rate 21% among 5,600;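 active = mean inhibition above about 95%, with at least 55% of replicates also reaching it, limit read from the data; inconclusive = meets just one of the two conditions; inactive = meets neither condition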;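 also: plate controls were neutral control median for no effect and positive control median for full effect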
NIH3T3 tox: cytotoxicity in mouse NIH/3T3 fibroblasts; AID 651742; hit rate 14% among 5,600; cytotoxicity (signal decrease), % at 8.35 µM; NIH/3T3 viability, CellTiter-Glo ATP luminescence, 90 h; shares compounds with T cruzi growth-1;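 active = mean signal decrease across replicates above about 35% based on untreated-well scatter, with enough replicates individually passing, limit read from the data; inconclusive = no rule stated though some were filed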;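 also: 0% = median of neutral control wells and 100% = median of positive control wells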
3T3 cytotox 2: kills mouse NIH/3T3 fibroblasts. NIH/3T3 viability, CellTiter-Glo ATP luminescence, 90 h. inhibition, % at 24.9 µM. shares compounds with T cruzi growth-1. hit rate 56% among 5,600;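 active = mean loss of cell viability signal at or above a set limit, and enough replicates individually reaching it; inconclusive = meets only the mean limit or only the replicate share; inactive = meets neither condition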;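 also: 0% = median of neutral control wells and 100% = median of positive control wells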
* = called active by the depositor; ? = inconclusive; / = no result given.

SMILES	C diff HTS	T cruzi growth-1	Pf Dd2 inh	T cruzi growth-2	T cruzi growth-3	NIH3T3 tox	3T3 cytotox 2
O=S(=O)(c1ccccc1)N1CCCCN2[C@H](CO)[C@H](c3ccc(-c4ccccc4F)cc3)[C@@H]2C1	26.8	102.6*	20.1	105.6*	83.6	-9.2	42.0*
O=C(C1CCCC1)N1C[C@@H]2N[C@H](C1)C2c1ccc(-c2cccc(F)c2)cc1 (stereo partly specified)	39.3	/	-65.1	/	/	/	/
O=C(CN1CCOCC1)N[C@@H]1CC[C@H](CCn2cc(C3CC3)nn2)O[C@H]1CO	2.8	/	3.8	/	/	/	/
CCS(=O)(=O)N1CCCCN2[C@H](CO)[C@@H](c3ccc(-c4ccccc4F)cc3)[C@@H]2C1	-5.6	?	-63.6	102.8*	55.7	12.3	24.3
Cc1ccc(S(=O)(=O)Nc2ccc3c(c2)C(=O)N([C@H](C)CO)C[C@H](C)[C@H](CN(C)CC2CC2)OCCCC[C@H](C)O3)cc1	1.4	?	-27.6	?	47.6	-15.1	13.4
COc1cccc(NC(=O)N(C)C[C@@H]2Oc3cc(C#Cc4ccncc4)ccc3S(=O)(=O)N([C@H](C)CO)C[C@H]2C)c1	7.5	-55.0	-55.0	/	/	/	/
C[C@@H]1CN([C@@H](C)CO)C(=O)c2cc(NC(=O)Nc3ccccc3)ccc2O[C@@H](C)CCCCO[C@H]1CN(C)CC1CCCCC1	8.6	97.0*	-75.0	22.8	7.9	-0.7	4.1
C[C@@H]1CCCCO[C@H](CN(C)Cc2ccc(C(F)(F)F)cc2)[C@@H](C)CN([C@H](C)CO)C(=O)c2cc(NC(=O)C3CCCCC3)ccc2O1	3.0	70.2	-27.8	/	/	/	/
C[C@@H](O)C#Cc1ccc2c(c1)O[C@@H](CN(C)Cc1ccc(-c3ccccc3)cc1)[C@@H](C)CN([C@@H](C)CO)S2(=O)=O	4.1	-45.9	-78.7	/	/	/	/
C[C@@H]1CCCCO[C@@H](CN(C)Cc2ccc3c(c2)OCO3)[C@H](C)CN([C@@H](C)CO)C(=O)c2cc(NS(=O)(=O)c3ccc(Cl)cc3)ccc2O1	/	33.9	1.4	/	/	/	/
Cc1noc(C)c1S(=O)(=O)Nc1ccc2c(c1)CC(=O)N([C@H](C)CO)C[C@H](C)[C@@H](CN(C)Cc1ccc(C(=O)Nc3ccccc3N)cc1)O2	5.8	/	-73.5	/	/	/	/
C[C@@H]1CN([C@H](C)CO)C(=O)c2cc(NC(=O)NC3CCCCC3)ccc2O[C@H]1CN(C)Cc1ccc(Cl)c(Cl)c1	3.1	93.2*	-3.9	105.9*	-22.4	19.5	13.4
COc1cccc(S(=O)(=O)N2C[C@@H]3N[C@H](C2)C3c2ccc(-c3ccccc3OC)cc2)c1 (stereo partly specified)	11.2	/	-34.2	/	/	/	/
COc1ccc(S(=O)(=O)Nc2ccc3c(c2)C(=O)N([C@H](C)CO)C[C@H](C)[C@H](CN(C)Cc2ccc(Cl)c(Cl)c2)OCCCC[C@H](C)O3)cc1	14.9	/	-59.5	/	/	/	/
O=C(C1CC1)N1CC[C@@H]2[C@@H](CO)Nc3ccc(-c4ccc(F)cc4)cc3[C@@H]21	-10.5	84.1	2.1	/	/	/	/
C[C@H]1CN([C@@H](C)CO)S(=O)(=O)c2ccc(C#Cc3ccccc3)cc2O[C@@H]1CN(C)S(=O)(=O)c1ccccc1F	4.5	125.1*	-71.5	97.7*	103.5*	-16.6	29.3*
O=C(C[C@@H]1C[C@H]2c3cc(NS(=O)(=O)c4ccccc4)ccc3O[C@H]2[C@H](CO)O1)N1CCCCC1	-2.5	104.5*	-42.1	59.5	35.9	24.0	39.5*
COCCN(C[C@@H]1N[C@@H](CO)[C@H]1c1ccc(-c2cccc(F)c2)cc1)C(C)=O	-2.7	?	8.0	27.4	-2.9	-12.1	13.7
CCc1cnc(N2[C@H](C#N)[C@@H](c3ccc(C#Cc4ccccc4F)cc3)[C@H]2CO)s1	0.6	111.4*	-26.1	103.3*	101.4*	11.2	27.7*
CCCNC(=O)N1[C@@H]2c3ccc(-c4cccc(OC)c4)c(=O)n3C[C@H]1[C@H](CO)[C@H]2C(=O)NCC	-2.0	53.1	0.0	/	/	/	/
COc1ccc2c3c([nH]c2c1)[C@H](CO)N(C(=O)NC(C)C)CC31CN(C(=O)NC2CCCC2)C1	-9.1	/	-9.3	/	/	/	/
COc1cccc(S(=O)(=O)Nc2ccc3c(c2)[C@H]2C[C@@H](CC(=O)N4CCCCC4)O[C@H](CO)[C@H]2O3)c1	/	51.7	12.2	/	/	/	/
